Test results: PubChem BioAssay (EPA / NIEHS)
“And” between values parts separate entries of the source, which are not always exact repeats. Identical values can stand only once. Inconclusive results are not listed. A structure can be active in one record and inactive in another. The source made the active and inactive calls. How the source made its calls, unless noted: active means hit-call score of the fitted dose curve at least 0.9, where 1 is the maximum; inactive means score below 0.9.

Tests used:
[1] = target: Retinoic acid receptor RXR-alpha (Homo sapiens) (UniProt P19793); assay: OT_NURR1_NURR1RXRa_1440: Odyssey Thera (OT) 24-hour HEK293T Protein Complementation Assay for Nurr1/retinoid X receptor (RXR) (AID 2283386; active means hit-call score of the fitted dose curve at least 0.9, where 1 is the maximum)
Outline: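 Interaction of Nurr1 with RXRα brings fused reporter fragments together in human HEK293T cells, restoring a functional reporter. Fluorescence intensity is measured 24 h after chemical treatment, and values are analysed in the positive direction against DMSO.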

[2] = target: Peroxisome proliferator-activated receptor gamma (Homo sapiens) (UniProt P37231); assay: OT_PPARg_PPARgSRC1_0480: Odyssey Thera (OT) 8-hour Protein-Complementation Assay for Peroxisome Proliferator-activated Receptor Gamma / SRC-1 Co-activator (AID 2283387; active means hit-call score of the fitted dose curve at least 0.9, where 1 is the maximum;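 further: nuclear to cytoplasmic split Venus YFP fluorescence ratio reporting PPARg SRC-1 interaction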)
Outline: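 Protein-fragment complementation in HEK293T: Venus YFP halves (residues 1-158, 159-239, mutated to IFP1/IFP2) fused to PPARg/SRC-1. 8 h exposure; N/C ratio at 488 nm; DMSO negative control.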

[3] = target: Peroxisome proliferator-activated receptor gamma (Homo sapiens) (UniProt P37231); assay: OT_PPARg_PPARgSRC1_1440: Odyssey Thera (OT) 24-hour Protein-Complementation Assay for Peroxisome Proliferator-activated Receptor Gamma/ SRC-1 Co-activator (AID 2283388; active means hit-call score of the fitted dose curve at least 0.9, where 1 is the maximum;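 further: nuclear to cytoplasmic ratio of reconstituted Venus YFP fluorescence in fixed imaged cells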)
Outline: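 Protein-fragment complementation between PPARg and coactivator SRC-1 was measured by fluorescence imaging in transiently transfected HEK293T cells after 24 h treatment. Signal was quantified as N/C ratio in the 488 nm channel, with DMSO as negative control.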

[4] = read-out: Tumor necrosis factor receptor superfamily member 6 (Homo sapiens) (UniProt P25445); assay: LTEA_HepaRG_FAS: Life Technologies and Expression Analysis (LTEA) Assay for Fas cell surface death receptor (FAS) using HepaRG (AID 2283447); conditions: mRNA level, 48 h; actives raise or lower the signal
Outline: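 FAS transcript level was measured by TaqMan qRT-PCR against three housekeeping genes after 48 h chemical exposure. Cells were HepaRG, 0.5% DMSO vehicle, with a top concentration of 100 uM and half-log dilutions over eight points, in duplicate.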

[5] = read-out: Fatty acid synthase (Homo sapiens) (UniProt P49327); assay: LTEA_HepaRG_FASN: Life Technologies and Expression Analysis (LTEA) Assay for Fatty Acid Synthase (FASN) using HepaRG (AID 2283448); conditions: mRNA level, 48 h; actives raise or lower the signal;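 on AC50: differentiated human HepaRG liver cells in serum-free induction medium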
Outline: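 FASN expression changes, up or down relative to 0.5% DMSO, were measured by qRT-PCR in human HepaRG cells after 48 h treatment with chemicals at eight concentrations (half-log steps from 100 uM).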

[6] = read-out: Cyclin Dependent Kinase Inhibitor 1A (CDKN1A), CDKN1A (gene 1026); assay: LTEA_HepaRG_CDKN1A: Life Technologies and Expression Analysis (LTEA) Assay for Cyclin Dependent Kinase Inhibitor 1A (CDKN1A) using HepaRG (AID 2283450); conditions: mRNA level, 48 h; actives raise or lower the signal
Outline: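 Read-out is CDKN1A mRNA by TaqMan qRT-PCR, normalized to three housekeeping genes and fitted in both directions against the DMSO baseline. Human HepaRG cells were treated 48 h with test chemicals up to 100 uM in half-log steps, 0.5% DMSO.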

[7] = read-out: Cyclin D1 (CCND1), CCND1 (gene 595); assay: LTEA_HepaRG_CCND1: Life Technologies and Expression Analysis (LTEA) Assay for Cyclin D1 (CCND1) using HepaRG (AID 2283451); conditions: mRNA level, 48 h; actives raise or lower the signal;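 on AC50: differentiated human HepaRG liver cells in serum-free induction medium; TaqMan qRT-PCR transcript level normalised to ACTB GAPDH and POLR2A housekeeping genes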
Outline: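 HepaRG plated 48 h, medium switched to serum-free induction medium, chemicals added in duplicate (top 100 uM, half-log steps, 0.5% DMSO) for 48 h, cells lysed, RNA measured by TaqMan qRT-PCR.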

[8] = read-out: catalase (CAT), CAT (gene 847); assay: LTEA_HepaRG_CAT: Life Technologies and Expression Analysis (LTEA) Assay for catalase (CAT) using HepaRG (AID 2283452); conditions: mRNA level, 48 h; actives raise or lower the signal;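 on AC50: TaqMan qRT-PCR signal normalized to ACTB GAPDH and POLR2A housekeeping genes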
Outline: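 Expression of CAT was quantified by TaqMan qRT-PCR with ACTB/GAPDH/POLR2A normalization after 48 h chemical exposure of HepaRG. Eight-point half-log series, top 100 uM, in 0.5% DMSO; gain or loss fitted against vehicle.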

[9] = target: Estrogen receptor (Homo sapiens) (UniProt P03372); assay: OT_ERa_GFPERaERE_0120: Odyssey Thera (OT) 2-hour HeLa Transcription Induction Assay for Estrogen Receptor (AID 2283382; active means hit-call score of the fitted dose curve at least 0.9, where 1 is the maximum)
Outline: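 HeLa, 384-well, 2 h chemical exposure; GFP reporter induction (ERE), fluorescence microscopy; high content image analysis; positive fitting direction vs DMSO.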

[10] = CEETOX_H295R_OHPREG: CeeTox H295R High-throughput Steroidogenesis Assay for OH-Pregnenolone (OHPREG) (AID 2283434); conditions: actives raise or lower the signal
Outline: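 Hormone levels in spent medium were measured by tandem mass spectrometry following liquid-liquid extraction. Cells (H295R) had been forskolin-stimulated (10 uM, 48 h) before a 48 h chemical exposure at 0.1% DMSO, with activity fitted in both directions against DMSO.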

[11] = CEETOX_H295R_OHPROG: CeeTox H295R High-throughput Steroidogenesis Assay for OH-Progesterone (OHPROG) (AID 2283435); conditions: actives raise or lower the signal;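 on AC50: 17alpha-hydroxyprogesterone secreted into medium measured by HPLC-MS/MS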
Outline: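 H295R, 10 uM forskolin prestim 48 h; cmpd in 0.1% DMSO 48 h; medium MTBE-extracted, HPLC-MS/MS for OH-progesterone; 7-pt std curve; bidirectional fit vs DMSO; MTT viability, chemicals diluted until viability >/=70%.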

[12] = CEETOX_H295R_CORTIC: CeeTox H295R High-throughput Steroidogenesis Assay for Corticosterone (CORTIC) (AID 2283437); conditions: actives raise or lower the signal;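 further: corticosterone secreted into medium quantified by mass spectrometry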
Outline: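 Corticosterone secreted into medium is measured by reverse-phase HPLC with tandem MS following liquid-liquid extraction. Cells are forskolin-stimulated (10 uM, 48 h) before 48 h test exposure; activity fitted in both directions against DMSO.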

[13] = CEETOX_H295R_CORTISOL: CeeTox H295R High-throughput Steroidogenesis Assay for Cortisol (AID 2283438); conditions: actives raise or lower the signal;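 further: cortisol secreted into medium quantified by LC-MS/MS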
Outline: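 Forskolin 10 uM 48 h prestim → test cmpd in DMSO (0.1% final) 48 h → medium MTBE-extracted → LC-MS/MS cortisol vs 7-pt std curve. Gain/loss of signal fitted vs DMSO. MTT viability in same wells.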

[14] = CEETOX_H295R_DOC: CeeTox H295R High-throughput Steroidogenesis Assay for DOC (AID 2283439); conditions: actives raise or lower the signal
Outline: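 Readout: 11-deoxycorticosterone in culture medium by reverse-phase C18 HPLC with ESI+ tandem MS after MTBE extraction. Cells: H295R, forskolin-primed (10 uM, 48 h), chemical-treated 48 h; DMSO 0.1% final. Activity fitted bidirectionally versus DMSO.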

[15] = CEETOX_H295R_ESTRADIOL: CeeTox H295R High-throughput Steroidogenesis Assay for Estradiol (AID 2283440); conditions: actives raise or lower the signal;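 further: estradiol secreted into medium quantified by LC-MS/MS after dansyl derivatisation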
Outline: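 Estradiol secreted into the medium was measured by tandem mass spectrometry after liquid-liquid extraction and dansylation. Human H295R cells had been forskolin-primed (10 uM, 48 h) before a 48 h chemical exposure with 0.1% DMSO.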

[16] = CEETOX_H295R_ESTRONE: CeeTox H295R High-throughput Steroidogenesis Assay for Estrone (AID 2283441); conditions: actives raise or lower the signal;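 further: estrone secreted into medium measured by LC-MS/MS after dansyl derivatization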
Outline: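 H295R cells prestimulated 48 h with 10 uM forskolin, then exposed 48 h to chemicals in 0.1% DMSO final; estrone in medium extracted with MTBE, dansyl-derivatized, quantified by HPLC-MS/MS; bidirectional fitting versus DMSO, viability by MTT.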

[17] = CEETOX_H295R_PROG: CeeTox H295R High-throughput Steroidogenesis Assay for Progesterone (PROG) (AID 2283442); conditions: actives raise or lower the signal
Outline: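 Steps: seed H295R cells and let them adhere overnight; prime 48 h with 10 uM forskolin; dose with compound in DMSO at 0.1% final for 48 h; extract medium steroids with MTBE; measure progesterone by LC-MS/MS. MTT viability was run in the same wells.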

Measured: AC50

Sequence of Retinoic acid receptor RXR-alpha (Homo sapiens) (P19793 whole entry, looked up, the tested form may be a part): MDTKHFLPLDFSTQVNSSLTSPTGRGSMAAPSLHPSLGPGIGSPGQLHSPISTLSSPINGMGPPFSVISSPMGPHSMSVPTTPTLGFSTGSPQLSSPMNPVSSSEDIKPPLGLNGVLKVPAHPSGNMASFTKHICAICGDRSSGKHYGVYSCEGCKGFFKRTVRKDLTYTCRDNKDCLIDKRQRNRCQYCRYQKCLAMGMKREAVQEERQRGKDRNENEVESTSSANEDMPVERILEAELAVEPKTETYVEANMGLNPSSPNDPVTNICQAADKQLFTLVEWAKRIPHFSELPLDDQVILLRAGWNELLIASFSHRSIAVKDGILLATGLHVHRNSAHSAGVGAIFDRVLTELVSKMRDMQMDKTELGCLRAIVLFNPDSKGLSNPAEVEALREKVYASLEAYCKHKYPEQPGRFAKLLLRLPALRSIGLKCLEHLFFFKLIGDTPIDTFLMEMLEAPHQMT
Sequence of Peroxisome proliferator-activated receptor gamma (Homo sapiens) (P37231 whole entry, looked up, the tested form may be a part): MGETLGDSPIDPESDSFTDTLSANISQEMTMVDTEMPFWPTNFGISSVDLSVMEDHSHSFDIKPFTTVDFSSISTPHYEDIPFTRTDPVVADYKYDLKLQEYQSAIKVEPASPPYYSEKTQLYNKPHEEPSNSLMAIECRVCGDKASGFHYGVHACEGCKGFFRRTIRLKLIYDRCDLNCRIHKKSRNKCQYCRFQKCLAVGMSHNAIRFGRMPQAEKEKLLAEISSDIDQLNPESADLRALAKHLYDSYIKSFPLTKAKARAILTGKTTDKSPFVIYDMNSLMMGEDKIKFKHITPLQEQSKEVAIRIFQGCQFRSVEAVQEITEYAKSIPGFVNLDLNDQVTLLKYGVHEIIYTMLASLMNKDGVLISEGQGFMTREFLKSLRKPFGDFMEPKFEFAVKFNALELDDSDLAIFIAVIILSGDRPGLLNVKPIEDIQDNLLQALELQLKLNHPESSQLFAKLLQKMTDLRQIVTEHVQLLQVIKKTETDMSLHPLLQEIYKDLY
Sequence of Estrogen receptor (Homo sapiens) (P03372 whole entry, looked up): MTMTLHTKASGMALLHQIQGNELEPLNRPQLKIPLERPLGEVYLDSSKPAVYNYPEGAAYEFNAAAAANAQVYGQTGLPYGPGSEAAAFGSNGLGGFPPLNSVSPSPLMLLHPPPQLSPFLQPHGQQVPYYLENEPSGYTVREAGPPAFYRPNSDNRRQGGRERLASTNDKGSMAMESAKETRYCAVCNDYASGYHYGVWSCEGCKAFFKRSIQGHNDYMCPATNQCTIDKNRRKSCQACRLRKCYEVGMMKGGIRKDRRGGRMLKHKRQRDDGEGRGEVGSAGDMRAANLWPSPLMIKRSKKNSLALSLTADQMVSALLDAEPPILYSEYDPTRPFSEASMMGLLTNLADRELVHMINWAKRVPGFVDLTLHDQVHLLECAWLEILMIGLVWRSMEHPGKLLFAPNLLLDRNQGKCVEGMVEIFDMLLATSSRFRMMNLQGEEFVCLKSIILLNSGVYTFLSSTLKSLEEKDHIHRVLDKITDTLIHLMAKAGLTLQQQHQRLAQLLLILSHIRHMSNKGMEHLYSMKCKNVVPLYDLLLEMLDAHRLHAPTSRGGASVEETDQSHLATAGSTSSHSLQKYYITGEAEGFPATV
Sequence of Fatty acid synthase (Homo sapiens) (P49327 whole entry, looked up): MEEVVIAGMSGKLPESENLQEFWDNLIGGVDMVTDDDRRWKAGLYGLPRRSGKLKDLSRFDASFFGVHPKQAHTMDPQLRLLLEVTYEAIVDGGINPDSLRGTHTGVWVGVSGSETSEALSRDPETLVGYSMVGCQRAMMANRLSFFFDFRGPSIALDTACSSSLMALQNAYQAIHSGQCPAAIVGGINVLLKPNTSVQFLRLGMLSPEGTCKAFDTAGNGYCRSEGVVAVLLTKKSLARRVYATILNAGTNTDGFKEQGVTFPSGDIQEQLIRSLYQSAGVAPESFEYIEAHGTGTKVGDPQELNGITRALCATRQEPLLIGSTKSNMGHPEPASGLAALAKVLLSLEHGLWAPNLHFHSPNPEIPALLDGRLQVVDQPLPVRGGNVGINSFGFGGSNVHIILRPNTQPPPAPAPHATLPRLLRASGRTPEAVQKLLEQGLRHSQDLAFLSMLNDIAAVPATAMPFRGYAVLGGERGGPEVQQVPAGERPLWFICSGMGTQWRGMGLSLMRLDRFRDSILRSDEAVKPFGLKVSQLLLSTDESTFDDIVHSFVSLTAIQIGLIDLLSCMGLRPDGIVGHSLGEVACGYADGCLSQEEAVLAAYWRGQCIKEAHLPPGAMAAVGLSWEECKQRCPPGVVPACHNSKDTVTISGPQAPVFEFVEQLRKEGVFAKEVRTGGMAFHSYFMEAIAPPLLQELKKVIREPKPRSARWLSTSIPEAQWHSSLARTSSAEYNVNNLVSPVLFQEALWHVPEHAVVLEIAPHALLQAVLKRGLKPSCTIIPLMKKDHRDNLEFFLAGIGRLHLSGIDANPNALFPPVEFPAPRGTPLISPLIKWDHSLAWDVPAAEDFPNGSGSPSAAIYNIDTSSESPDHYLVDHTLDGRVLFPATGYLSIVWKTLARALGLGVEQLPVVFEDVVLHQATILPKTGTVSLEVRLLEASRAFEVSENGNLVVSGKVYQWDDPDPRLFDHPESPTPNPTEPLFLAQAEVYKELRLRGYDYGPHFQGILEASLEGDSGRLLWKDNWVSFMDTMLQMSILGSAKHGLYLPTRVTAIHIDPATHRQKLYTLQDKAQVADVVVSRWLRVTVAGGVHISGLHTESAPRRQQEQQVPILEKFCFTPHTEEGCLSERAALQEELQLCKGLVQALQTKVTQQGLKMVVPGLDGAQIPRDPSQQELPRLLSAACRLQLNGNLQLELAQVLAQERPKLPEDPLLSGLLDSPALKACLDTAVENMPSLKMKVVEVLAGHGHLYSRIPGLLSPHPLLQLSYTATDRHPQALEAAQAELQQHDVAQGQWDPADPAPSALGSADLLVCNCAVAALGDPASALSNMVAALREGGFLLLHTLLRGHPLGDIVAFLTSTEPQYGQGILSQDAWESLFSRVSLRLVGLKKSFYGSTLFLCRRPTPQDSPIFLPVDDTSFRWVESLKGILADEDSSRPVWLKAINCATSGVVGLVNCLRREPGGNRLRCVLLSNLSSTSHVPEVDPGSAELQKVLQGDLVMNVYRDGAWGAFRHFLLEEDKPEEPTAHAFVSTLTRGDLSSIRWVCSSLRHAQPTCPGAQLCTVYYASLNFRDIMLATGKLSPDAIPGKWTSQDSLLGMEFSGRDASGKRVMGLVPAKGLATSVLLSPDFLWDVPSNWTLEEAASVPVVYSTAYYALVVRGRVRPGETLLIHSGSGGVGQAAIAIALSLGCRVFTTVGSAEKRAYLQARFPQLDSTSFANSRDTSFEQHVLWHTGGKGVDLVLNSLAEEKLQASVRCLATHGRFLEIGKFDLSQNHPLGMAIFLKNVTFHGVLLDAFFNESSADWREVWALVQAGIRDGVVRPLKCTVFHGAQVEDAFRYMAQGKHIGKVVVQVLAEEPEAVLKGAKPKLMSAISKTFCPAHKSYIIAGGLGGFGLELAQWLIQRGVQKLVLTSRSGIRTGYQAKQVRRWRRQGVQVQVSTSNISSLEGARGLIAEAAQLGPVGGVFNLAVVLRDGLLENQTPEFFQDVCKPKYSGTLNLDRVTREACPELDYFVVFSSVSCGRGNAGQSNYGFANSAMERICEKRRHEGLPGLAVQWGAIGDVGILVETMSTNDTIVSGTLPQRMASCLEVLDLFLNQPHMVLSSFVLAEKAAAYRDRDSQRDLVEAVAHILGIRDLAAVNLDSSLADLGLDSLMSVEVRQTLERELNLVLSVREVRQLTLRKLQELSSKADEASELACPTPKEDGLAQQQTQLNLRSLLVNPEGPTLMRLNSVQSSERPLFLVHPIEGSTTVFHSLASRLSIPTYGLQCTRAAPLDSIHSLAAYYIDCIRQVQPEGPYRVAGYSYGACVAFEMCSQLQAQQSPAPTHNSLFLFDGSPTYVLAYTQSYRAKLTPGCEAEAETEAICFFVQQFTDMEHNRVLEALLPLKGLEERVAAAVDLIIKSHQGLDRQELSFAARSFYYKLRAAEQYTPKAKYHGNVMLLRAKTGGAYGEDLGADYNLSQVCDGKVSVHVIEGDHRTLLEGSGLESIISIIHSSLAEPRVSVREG

O=C(O)CCCOc1ccc(Cl)cc1Cl
inactive: [1] | [2] | [3] | [4] | [5] | [6] | [7] | [8]

O=C(NC(=O)c1c(F)cccc1F)Nc1ccc(OC(F)(F)C(F)OC(F)(F)F)c(Cl)c1 (stereo not given)
active: [5] 8.63 µM
inactive: all other assays above

CNC(=O)Oc1ccccc1OC(C)C
inactive: all assays above

O=S(=O)(O)C(F)(F)C(F)(F)C(F)(F)C(F)(F)C(F)(F)C(F)(F)C(F)(F)C(F)(F)F
inactive: [1] | [2] | [3] | [4] | [6] | [7] | [8]
active: [5] 81.5 µM and 71.8 µM and 73.8 µM | [7] 18.5 µM and 22.3 µM and 12.3 µM | [8] 84 µM

O=C(O)C(F)(F)C(F)(F)C(F)(F)C(F)(F)C(F)(F)C(F)(F)C(F)(F)F
active: [8] 23.3 µM
inactive: [1] | [4] | [5] | [6] | [7] | [8]

CC(C)(C)C(O)C(Oc1ccc(Cl)cc1)n1cncn1 (stereo not given)
inactive: [1] | [2] | [3] | [10] | [11] | [17] | [4] | [6] | [7] | [8]
active: [11] 18.3 µM and 3.14 µM and 3.31 µM | [5] 32.7 µM and 50 µM and 27.9 µM

COP(=O)(OC)OC=C(Cl)Cl
inactive: [9] | [1] | [2] | [3] | [4] | [5] | [6] | [7] | [8]
